Inconclusive results are not listed. Activity calls are given as the source filed them. Calls come from the whole dose curve; as a rule, active = well fitted inhibition curve with a large enough effect; inconclusive = small, poorly fitted or top-dose-only effect; inactive = flat fitted curve, though single readings scatter. Where a SMILES comes first, the peptide text is derived from it. [ ]: non-standard residue; d: D form. pGlu = O=C1CC[C@@H](C(=O)O)N1; Thz = O=C(O)[C@@H]1CSCN1
% is set by controls: 0 for no effect and ±100 for the full control effect; potency is the fitted concentration of half-maximal effect.

This test has as its system astro (control astrocytes). Description: Drug repurposing screens with cells derived from glioblastoma tumor samples (AID 1345199). Note: nearly all actives have a fitted effect of over 40% in size. The settings on record: viability, ATP luminescence, 48 h; series mostly up to 45.9 µM; activity, negative = cell killing: at the top concentration. On the procedure: CD133+ cells were isolated from GBM patient biopsies and cultured as neurospheres. Neurospheres from four patients were used to screen the NCATS pharmaceutical collection (NPC) library of approved drugs and bioactive compounds. […] The neurospheres were incubated with drugs for 48 hours in 1536-well format, then assayed with an ATP content cell viability assay. […] These hits were cherry picked to confirm activity in the four original GBM lines screened plus three other slower growing GMB lines (unable to yield enough cells for a full primary screen). Variable activities of the confirmed primary hits in the different GBM patient lines were observed. The patient line 206 responded to the greatest number of compounds and line 923 responded to the least amount of active compounds.
As for `C=CC(N)CCC(=O)O` (stereo not given), the “activity, negative = cell killing” value was 4.62% (inactive).

With `Nc1cc(-c2ccncc2)c[nH]c1=O`, the “activity, negative = cell killing” value is 15.3% (inactive).

With `COc1cc(NC(C)CCCN)c2ncccc2c1` (stereo not given), the “activity, negative = cell killing” value is -20.2% [at 21.2 µM] (inactive).

Turning to `CC[C@H]1OC(=O)[C@H](C)C(=O)[C@H](C)[C@@H](O[C@@H]2O[C@H](C)C[C@H](N(C)C)[C@H]2O)[C@](C)(OC)C[C@@H](C)C(=O)[C@H](C)[C@H]2N(CCCCn3cnc(-c4cccnc4)c3)C(=O)O[C@]12C`, the “activity, negative = cell killing” value is -7.24% (inactive).

As for `N=C1N=C(N)c2cc3ccccc3cc21`, the Potency was 39.8 µM (active).

On to `NCCO`, for which the “activity, negative = cell killing” value is -13.1% [at 91.6 µM] (inactive).

For `CC(=O)SCC(CC(=O)c1ccc(C)cc1)C(=O)O` (stereo not given), the “activity, negative = cell killing” value is -12.7% (inactive).

In the case of `CCCCCCCCCCCCCCCC(=O)OC(C)C`, the “activity, negative = cell killing” value is -14.4% (inactive).

As to `COc1cccc2c1C(=O)c1c(O)c3c(c(O)c1C2=O)C[C@@](O)(C(=O)CO)C[C@@H]3O[C@H]1C[C@H](N)[C@H](O[C@@H]2CCCCO2)[C@H](C)O1`, the Potency is 12.6 µM (active).

Turning to `CC(C(=O)O)c1ccc(C(=O)c2cccs2)cc1` (stereo not given), the “activity, negative = cell killing” value is -6.45% [at 21.2 µM] (inactive).

As for `Cc1nc2ccccc2n1Cc1ccc(Cl)cc1`, the Potency is 3.16 µM (active).

On to `CC(C(=O)O)c1ccc2c(c1)[nH]c1ccc(Cl)cc12` (stereo not given), for which the “activity, negative = cell killing” value is -28.9% (inactive).

As to `CCCCC[C@H](O)/C=C/[C@@H]1[C@@H](C/C=C\CCCC(=O)O)[C@@H](O)C[C@H]1O`, the Potency result was “inactive”.

For `Cc1c(N)c(=O)n(-c2ccccc2)n1C`, the “activity, negative = cell killing” value was -9.82% [at 21.2 µM] (inactive).

On to `O=C(CCN1CCN(CCO)CC1)N1c2ccccc2Sc2ccc(C(F)(F)F)cc21`, for which the “activity, negative = cell killing” value is -7.61% (inactive).

As for `CC1(C)S[C@@H]2[C@H](NC(=O)[C@H](N)c3ccccc3)C(=O)N2[C@H]1C(=O)O`, the “activity, negative = cell killing” value is -8.82% (inactive).

`CO[C@H]1C[C@@H]2CC[C@@H](C)[C@@](O)(O2)C(=O)C(=O)N2CCCC[C@H]2C(=O)O[C@H]([C@H](C)C[C@@H]2CC[C@@H](O)[C@H](OC)C2)CC(=O)[C@H](C)C=C(C)[C@@H](O)[C@@H](OC)C(=O)[C@H](C)C[C@H](C)/C=C/C=CC=C1C`: the Potency is 35.5 µM (active).

`CCCCCCCCCCCCCCCCCC(=O)O`: the “activity, negative = cell killing” value was -18.2% (inactive).

Regarding `C=C(Nc1ccc(OCC)cc1)Nc1ccc(OCC)cc1`, the Potency result was “inactive”.

For `c1ccc2sc(SN3CCOCC3)nc2c1`, the “activity, negative = cell killing” value is -13.2% (inactive).

With `CC(C)OC(=O)c1cc(C(=O)OC(C)C)cc([N+](=O)[O-])c1`, the “activity, negative = cell killing” value was -6.87% [at 91.6 µM] (inactive).

With `Nc1ccc(O)c(C(=O)O)c1`, the “activity, negative = cell killing” value is -12.6% (inactive).

For the compound `CCC1C(=O)OCC1Cc1cncn1C` (stereo not given), the “activity, negative = cell killing” value was -13.2% (inactive).

With `O=C1CC[C@@H](C(=O)N2CSC[C@H]2C(=O)O)N1` ([pGlu]-[Thz]-OH), the “activity, negative = cell killing” value was -9.59% (inactive).

`O=C(/C=C/c1ccccc1)NCCO`: the “activity, negative = cell killing” value is -22.7% (inactive).

Turning to `O=C(OCc1ccccc1)c1ccccc1`, the “activity, negative = cell killing” value is -6.85% (inactive).

`CC1(C)S[C@@H]2[C@H](NC(=O)[C@H](NC(=O)N3CCN(S(C)(=O)=O)C3=O)c3ccccc3)C(=O)N2[C@H]1C(=O)O`: the “activity, negative = cell killing” value is -0.275% (inactive).

As to `C[N+](C)(C)CCOP(=O)(O)OP(=O)([O-])OC[C@H]1O[C@@H](n2ccc(N)nc2=O)[C@H](O)[C@@H]1O`, the Potency result is “inactive”.

As for `Nc1c(CC(=O)O)cccc1C(=O)c1ccc(Br)cc1`, the “activity, negative = cell killing” value was -16.7% (inactive).

As to `C#CC1(O)CC[C@H]2[C@@H]3CCC4=CCCC[C@@H]4[C@H]3CC[C@@]21C` (stereo not given in full), the “activity, negative = cell killing” value is -19.8% [at 21.2 µM] (inactive).

Regarding `C=CCN1C(=O)C(CC(C)C)NC1=S` (stereo not given), the Potency entry was “inactive”.

As for `CC(=O)O[C@H]1C[C@@]2(C)[C@@H](C[C@@H](O)[C@H]3[C@@]4(C)CC[C@@H](O)[C@@H](C)[C@@H]4CC[C@@]32C)/C1=C(\CCC=C(C)C)C(=O)O`, the “activity, negative = cell killing” value was -5.95% (inactive).

Take `CN(C)[C@@H]1C(=O)C(C(=O)NCN2CCCC2)=C(O)[C@@]2(O)C(=O)C3=C(O)c4c(O)cccc4[C@@](C)(O)C3C[C@@H]12` (stereo not given in full): the Potency entry is “inactive”.

In the case of `Nc1ccc(C(=O)O)c(O)c1`, the “activity, negative = cell killing” value was -14.3% (inactive).

Regarding `CC[C@H]1OC(=O)[C@H](C)[C@@H](O[C@H]2C[C@@](C)(OC)[C@@H](O)[C@H](C)O2)[C@H](C)[C@@H](O[C@@H]2O[C@H](C)C[C@H](N(C)C)[C@H]2O)[C@](C)(O)C[C@@H](C)C(=O)[C@H](C)[C@@H](O)[C@]1(C)O`, the Potency entry was “inactive”.

As for `COc1cc(/C=C/C(=O)N2CCN(CC(=O)N3CCCC3)CC2)cc(OC)c1OC`, the “activity, negative = cell killing” value was -8.44% (inactive).

In the case of `CCOC(=O)c1ccccc1O`, the Potency result is “inactive”.

As for `CN(C)CCn1nnnc1SCC1=C(C(=O)O)N2C(=O)[C@@H](NC(=O)Cc3csc(N)n3)[C@H]2SC1`, the “activity, negative = cell killing” value is -11% [at 21.2 µM] (inactive).

As for `CO[C@@]1(NC(=O)Cc2cccs2)C(=O)N2C(C(=O)O)=C(COC(N)=O)CS[C@@H]21`, the Potency result is “inactive”.

Turning to `C[S+](CC[C@H](N)C(=O)O)C[C@H]1O[C@@H](n2cnc3c(N)ncnc32)[C@H](O)[C@@H]1O` (stereo not given in full), the Potency result was “inactive”.

Values taken from PubChem BioAssay (NCATS).
